The structures appear in SMILES notation. Where “and” joins values, the source holds several entries; their conditions need not be identical. Equal entries are not always repeated. Calls of active or inactive are those of the source. How the source made its calls: active means hit-call score of the fitted dose curve at least 0.9, where 1 is the maximum; inactive means score below 0.9.

Read-out in assay [1]: Tissue plasminogen activator (tPA), PLAT (gene 5327)
Put plainly: BSK_BE3C_tPA: BioMAP Diversity Plus: BE3C Assay for Tissue plasminogen activator (tPA) Biomarker Activity (AID 2283041).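 On outcome: tPA level quantified by ELISA one day after compound addition.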 The note with it: primary human bronchial epithelial cells; actives raise or lower the signal. The method in brief:
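Using human lung primary bronchial epithelial cells, tPA was measured by ELISA 24 h after dosing; data fitted relative to DMSO.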

Read-out in assay [2]: Interleukin-8 (IL8), CXCL8 (gene 3576)
Put plainly: BSK_CASM3C_IL8: BioMAP Diversity Plus: CASM3C Assay for Interleukin-8 (IL8) Biomarker Activity (AID 2283042).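 Further: IL-8 protein level quantified by ELISA.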 The note with it: primary human coronary artery smooth muscle cells; actives raise or lower the signal.

Read-out in assay [3]: Human Leukocyte Antigen - DR isotype (HLADR), HLA-DRA (gene 3122)
Put plainly: BSK_CASM3C_HLADR: BioMAP Diversity Plus: CASM3C Assay for Human Leukocyte Antigen - DR isotype (HLADR) Biomarker Activity (AID 2283043).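 Further: cell-surface HLA-DR protein level quantified by ELISA.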 The note with it: primary human coronary artery smooth muscle cells; actives raise or lower the signal.

Read-out in assay [4]: Macrophage colony-stimulating factor (MCSF), CSF1 (gene 1435)
As to the kind of experiment: BSK_CASM3C_MCSF: BioMAP Diversity Plus: CASM3C Assay for Macrophage colony-stimulating factor (MCSF) Biomarker Activity (AID 2283044).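 Further: M-CSF protein amount quantified by ELISA after 24 h exposure.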 The note with it: primary human coronary artery smooth muscle cells; actives raise or lower the signal.

Read-out in assay [5]: Low-density lipoprotein receptor (LDLR), LDLR (gene 3949)
As to the kind of experiment: BSK_CASM3C_LDLR: BioMAP Diversity Plus: CASM3C Assay for Low-density lipoprotein receptor (LDLR) Biomarker Activity (AID 2283045).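 Further: LDLR protein level on the cell surface quantified by ELISA.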 The note with it: primary human coronary artery smooth muscle cells; actives raise or lower the signal.

Read-out in assay [6]: Monocyte Chemoattractant Protein-1 (MCP1), CCL2 (gene 6347)
As to the kind of experiment: BSK_CASM3C_MCP1: BioMAP Diversity Plus: CASM3C Assay for Monocyte Chemoattractant Protein-1 (MCP1) Biomarker Activity (AID 2283046).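 Further: MCP-1 level quantified by ELISA 24 h after dosing.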 The note with it: primary human coronary artery smooth muscle cells; actives raise or lower the signal.

The nature of assay [7]: BSK_CASM3C_Proliferation: Cell Proliferation Assessment in the BioMAP Diversity Plus: CASM3C Assay (AID 2283047).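 Further: sulforhodamine B total protein stain as relative cell number at 560 nm; sub-confluent cells exposed 48 h before staining; fitted both ways against DMSO so gain or loss of cell number.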 The note with it: primary human coronary artery smooth muscle cells.
Read-out in assay [8]: Monokine induced gamma interferon (MIG), CXCL9 (gene 4283)
As to the kind of experiment: BSK_CASM3C_MIG: BioMAP Diversity Plus: CASM3C Assay for Monokine induced gamma interferon (MIG) Biomarker Activity (AID 2283048).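 Further: MIG protein level measured by ELISA.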 The note with it: primary human coronary artery smooth muscle cells; actives raise or lower the signal.

Read-out in assay [9]: serum amyloid A (SAA), SAA1 (gene 6288)
As to the kind of experiment: BSK_CASM3C_SAA: BioMAP Diversity Plus: CASM3C Assay for serum amyloid A (SAA) Biomarker Activity (AID 2283049).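 Further: SAA protein level quantified by ELISA.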 The note with it: primary human coronary artery smooth muscle cells; actives raise or lower the signal.

Assay [10] in a line: BSK_CASM3C_SRB: Viability Assessment in the BioMAP Diversity Plus: CASM3C Assay (AID 2283050).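 Further: total protein by SRB staining as cytotoxicity measure in parallel cultures; cells exposed to compound for 24 h.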 The note with it: primary human coronary artery smooth muscle cells.

As to `CCOC(=O)CC(=O)C(F)(F)C(F)(F)F`, the outcome in [1], in [2], in assay [3], in assay [4], in [5] and in [6] was inactive. The result in assay [7], in [8], in assay [9] and in [10] was inactive.

Turning to `NC(=O)C(F)(F)C(F)(F)C(F)(F)C(F)(F)C(F)(F)C(F)(F)C(F)(F)F`, the result in assay [1], in assay [2], in assay [3], in [4], in assay [5] and in [6] was inactive. Also, the result in [7], in assay [8], in assay [9] and in [10] was inactive.

`NCC(F)(F)C(F)(F)C(F)(F)C(F)(F)C(F)(F)C(F)(F)C(F)(F)C(F)(F)F`: the result in assay [1], in assay [2], in assay [3], in [4], in [5] and in assay [6] was inactive. Moreover, the result in assay [7], in [8], in assay [9] and in [10] was inactive.

Turning to `CCN(CC)c1ccc(C=O)c(O)c1`, the outcome in assay [1], in assay [2], in [3], in [4], in assay [5] and in assay [6] was inactive. For the same molecule, the outcome in assay [7], in assay [8], in [9] and in assay [10] was inactive.

For `O=S(=O)(Cl)C(F)(F)C(F)(F)C(F)(F)C(F)(F)C(F)(F)C(F)(F)C(F)(F)C(F)(F)F`, the AC50 in [1] is 48.7 µM (active) and 48.8 µM (active). Moreover, the result in assay [2], in assay [3], in assay [4], in assay [5], in assay [6] and in assay [7] was inactive. Moreover, the outcome in [8], in assay [9] and in [10] was inactive.

Turning to `CCN(CC)c1ccc(C=O)cc1`, the outcome in [1], in assay [2], in assay [3], in assay [4], in assay [5] and in [6] was inactive. Further, the result in assay [7], in assay [8], in assay [9] and in [10] was inactive.

For `FC(F)(F)C(F)(F)C(F)(F)C(F)(F)C(F)(F)C(F)(F)CC[Si](Cl)(Cl)Cl`, the outcome in assay [1], in assay [2], in [3], in [4], in [5] and in assay [6] was inactive. Also, the result in assay [7], in assay [8], in [9] and in assay [10] was inactive.

Regarding `Cc1cc(C)c(O)c(C(C)(C)C)c1`, the AC50 in [1] was 29.6 µM (active); in assay [3], 25.5 µM (active); in assay [4], 22.7 µM (active); in [5], 20 µM (active); in [6] it was 24.9 µM (active); in [7] it was 25.3 µM (active). The results for the AC50 in assay [8], in assay [9] and in assay [10] were 29.3 µM (active), 20 µM (active) and 27.2 µM (active), respectively. Besides, in assay [2], the outcome was inactive.

Regarding `CCN(CC)c1ccc(N=Nc2ccccc2)cc1`, the AC50 in assay [1] is 27.7 µM (active); in [3] it was 31.9 µM (active); in assay [6], 4.07 µM (active); in assay [7] it was 8.48 µM (active); in assay [10], 20 µM (active). Moreover, the outcome in assay [2], in assay [4], in assay [5], in [8] and in [9] was inactive.

Take `Cc1cnccn1`: the outcome in assay [1], in assay [2], in assay [3], in assay [4], in assay [5] and in assay [6] was inactive. Also, the result in assay [8], in assay [9] and in [10] was inactive. Moreover, the AC50 in assay [7] was 0.196 µM (active).

For `FC(F)(F)C(F)(F)C(F)(F)CC1CO1` (stereo not given), the result in assay [1], in assay [2], in assay [3], in [4], in assay [5] and in [6] was inactive. Besides, the result in assay [7], in assay [8], in [9] and in [10] was inactive.

For `NCC(F)(F)C(F)(F)C(F)(F)C(F)(F)C(F)(F)C(F)(F)F`, the result in assay [1], in assay [2], in [3], in [4], in [5] and in [6] was inactive. In addition, the result in assay [7], in assay [8], in assay [9] and in assay [10] was inactive.

As for `CCN=C1C=CC(=C(c2ccc(N(CC)CC)cc2)c2ccc(N(CC)CC)cc2)c2ccccc21`, the AC50 in assay [1] is 1.54 µM (active) and 976 nM (active); in [3] it was 4.2 µM (active) and 3.11 µM (active); in assay [4], 5.89 µM (active) and 2.3 µM (active); in assay [6] it was 4.84 µM (active) and 4.54 µM (active); in assay [7], 1.09 µM (active) and 1.31 µM (active); in [8] it was 5.1 µM (active) and 5.25 µM (active). The AC50 in assay [9] was 371 nM (active) and 1.07 µM (active); in assay [10] it was 5.3 µM (active) and 5.29 µM (active). Also, the result in assay [2] and in [5] was inactive.

For the molecule `O=C(O)CCC(F)(F)C(F)(F)C(F)(F)F`, the outcome in assay [1], in assay [2], in assay [3], in assay [4], in [5] and in assay [6] was inactive. For the same molecule, the result in [7], in assay [8], in [9] and in assay [10] was inactive.

`O=C=NCc1cccc(CN=C=O)c1`: the outcome in assay [1], in assay [2], in assay [3], in [4], in [5] and in assay [6] was inactive. The outcome in assay [7], in [8], in [9] and in assay [10] was inactive.

`COC(F)(C(F)F)C(F)(F)F` (stereo not given): the outcome in assay [1], in [2], in assay [3], in assay [4], in [5] and in assay [6] was inactive. The result in assay [7], in assay [8], in assay [9] and in assay [10] was inactive.

Regarding `Brc1nc2ccccc2s1`, the outcome in assay [1], in [2], in assay [3], in assay [4], in assay [5] and in assay [6] was inactive. Besides, the outcome in [7], in [8], in assay [9] and in [10] was inactive.

Usually AC50 stands for the midpoint of the concentration-response curve, whichever way the signal moves.
